This is a sample that favours compounds with a hit; in the whole collection about 0.92% have one here.
RECQ1 helicase – blocks DNA unwinding by human RECQ1. P46063. RECQ1 DNA unwinding, red fluorescence kinetic read. Potency, µM (highest dose often 57.3 µM), inactives show at the highest dose activity, negative = inhibition, most hits filed as inhibitors. 240,000 tested, 0.54% active. AID 2549;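 further: plate controls were vehicle for no effect and no enzyme for full effect; nearly all actives have a fitted effect of over 30% in size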
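RECQ1T1 50 nM; forked duplex (20 bp + 30-nt ss tails) 200 nM, ATP 2 mM final; pH 8.0, 2 mM MgCl2, 2.5 ug/ml poly(dI-dC); 15 min compound preincubation; discontinuous kinetic read over 2 h at RT.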
L3MBTL1 block – blocks human L3MBTL1 | Q9Y468 | AlphaScreen L3MBTL1–H3K9me1 peptide binding | Potency, µM (doses to about 57.1 µM), for inactives: top-dose activity, negative = inhibition, usual class: inhibitors | 230,000 tested, 0.66% active; further: nearly all actives have a fitted effect of over 60% in size
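L3MBTL1 (50 nM) pre-complexed 30 min with biotinylated H3(1-15)K9me1 peptide (75 nM), then compounds added for 30 min at room temperature; AlphaScreen streptavidin donor/nickel chelate acceptor beads (10 ug/mL final) read after 30 min dark incubation.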
BLM helicase inh – inhibitors of human Bloom syndrome helicase BLM; AID 2528; 350,000 tested, 0.2% active; P54132; recombinant BLM DNA unwinding, fluorescence dequenching; Potency, µM (titrated, usually from 56.1 µM), for the others: at the top dose activity change, negative = inhibition, actives largely listed as inhibitors;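 further: plate controls were vehicle for no effect and no enzyme for full effect; nearly all actives have a fitted effect of over 35% in size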
Target sequence (P54132 whole entry, looked up): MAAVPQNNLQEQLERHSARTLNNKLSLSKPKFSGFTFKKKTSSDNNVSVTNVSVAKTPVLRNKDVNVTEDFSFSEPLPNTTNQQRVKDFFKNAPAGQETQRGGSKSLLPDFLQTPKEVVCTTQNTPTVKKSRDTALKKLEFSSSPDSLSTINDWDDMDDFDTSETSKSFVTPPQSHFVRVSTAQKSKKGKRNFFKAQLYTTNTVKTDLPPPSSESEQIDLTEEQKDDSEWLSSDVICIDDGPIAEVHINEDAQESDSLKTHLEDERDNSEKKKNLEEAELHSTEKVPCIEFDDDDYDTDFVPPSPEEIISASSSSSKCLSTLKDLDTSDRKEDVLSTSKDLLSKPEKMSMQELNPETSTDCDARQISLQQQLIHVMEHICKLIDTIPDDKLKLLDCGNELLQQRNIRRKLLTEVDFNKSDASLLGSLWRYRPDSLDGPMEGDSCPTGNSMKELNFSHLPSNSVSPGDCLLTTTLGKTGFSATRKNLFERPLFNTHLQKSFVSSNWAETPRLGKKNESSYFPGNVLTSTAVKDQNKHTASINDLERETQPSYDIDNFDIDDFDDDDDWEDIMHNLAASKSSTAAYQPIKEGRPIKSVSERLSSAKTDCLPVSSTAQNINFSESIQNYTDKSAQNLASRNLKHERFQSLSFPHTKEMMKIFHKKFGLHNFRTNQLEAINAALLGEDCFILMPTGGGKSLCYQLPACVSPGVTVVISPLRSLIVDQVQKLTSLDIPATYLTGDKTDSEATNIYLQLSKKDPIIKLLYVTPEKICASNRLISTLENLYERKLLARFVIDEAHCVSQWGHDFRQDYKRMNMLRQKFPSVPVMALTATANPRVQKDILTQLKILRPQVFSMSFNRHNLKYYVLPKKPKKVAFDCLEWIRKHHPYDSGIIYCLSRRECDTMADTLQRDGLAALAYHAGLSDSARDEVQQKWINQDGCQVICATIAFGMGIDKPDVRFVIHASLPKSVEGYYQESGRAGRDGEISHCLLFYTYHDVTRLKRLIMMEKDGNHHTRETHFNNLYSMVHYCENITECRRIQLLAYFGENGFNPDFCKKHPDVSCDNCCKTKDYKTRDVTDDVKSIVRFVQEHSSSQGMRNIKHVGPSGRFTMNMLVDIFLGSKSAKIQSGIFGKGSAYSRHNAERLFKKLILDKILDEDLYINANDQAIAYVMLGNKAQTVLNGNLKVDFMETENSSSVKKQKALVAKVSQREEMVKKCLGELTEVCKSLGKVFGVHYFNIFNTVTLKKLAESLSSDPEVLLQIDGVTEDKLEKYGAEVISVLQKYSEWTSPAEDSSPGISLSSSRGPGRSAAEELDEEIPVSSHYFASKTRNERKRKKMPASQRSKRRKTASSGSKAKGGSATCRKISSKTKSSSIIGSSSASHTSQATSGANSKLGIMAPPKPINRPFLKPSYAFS
APE1 inh-1 – inhibitors of human APE1 endonuclease; 350,000 tested, 0.35% active; AID 2517; Potency, µM (titrated, usually from 65.8 µM), for the others: at the highest dose activity change, negative = inhibition, usual class: inhibitors; recombinant APE1, TAMRA/BHQ-2 abasic DNA cleavage fluorescence; P27695;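 further: plate controls were vehicle for no effect and reference inhibitor for full effect; nearly all actives have a fitted effect of over 55% in size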
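Measures dequenching upon AP-site incision of a 5'-TAMRA/3'-BHQ-2 THF-containing duplex, 50 nM; human APE1 0.75 nM after 15 min room-temperature exposure to compound; kinetic three-point read at one-minute spacing.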
WRN helicase inh – inhibitors of human WRN helicase; Q14191; WRN helicase unwinding, fluorescent forked duplex, kinetic; Potency, µM (series often up to 114 µM), inactives show top-dose activity change, negative = inhibition, usual class: inhibitors; 360,000 tested, 0.46% active; AID 651768; further: nearly all actives have a fitted effect of over 55% in size
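Fluorescence dequenching readout, ex 525 nm/em 598 nm, kinetic mode: forked duplex DNA (100 nM final) with adjacent fluorophore and quencher unwound by WRN (20 nM final) with 2 mM ATP. Compound preincubation 15 min, room temperature.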
APE1 dye cs – displaces fluorescent dye from DNA, flagging APE1 artifacts. AID 2564. DNA fluorescent dye displacement counterscreen, fluorescence. shares compounds with APE1 inh-1. 480 tested, 7% active. Potency, µM (titrated, usually from 28.5 µM), for the others: top-dose activity change, negative = inhibition, hits mostly inhibitors;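 further: loss of thiazole orange fluorescence as the dye is displaced from duplex DNA; 0% = ThO with dsDNA and no compound and -100% = ThO without dsDNA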
Endo IV inh – counter-screen for APE1 inhibitors: inhibitors of E. coli endonuclease IV; 560 tested, 4% active; AID 2565; Potency, µM (titrated, usually from 27.1 µM), for inactives: at the top dose activity change, negative = inhibition, usual class: inhibitors; E. coli Endo IV, fluorogenic AP-site DNA cleavage; shares compounds with APE1 inh-1;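 further: plate controls were uninhibited enzyme wells for no effect and no enzyme buffer wells for full effect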
APE1 inh-2 – confirmation of inhibitors of human APE1 endonuclease; shares compounds with APE1 inh-1; purified APE1, fluorogenic abasic-site DNA cleavage; Potency, µM (titrated, usually from 57.1 µM), without a hit: top-dose activity change, negative = inhibition, hits mostly inhibitors; 750 tested, 44% active; AID 2572; further: nearly all actives have a fitted effect of over 30% in size
APE1 FP inh – APE1 (human) DNA binding inhibition, fluorescence polarization; shares compounds with APE1 inh-1; APE1 binding to TAMRA-labelled double-stranded DNA, fluorescence polarization displacement; 480 tested, 7% active; Potency, µM (top dose mostly 28.5 µM), for inactives: at the highest dose activity, negative = inhibition, actives largely listed as inhibitors
The depositor's hits bear a star; i = inactive; u = inconclusive; x = no result shown; [ ] = remark or other dose. The call rests on the fitted dose curve; in most records, active means well fitted curve in the direction sought with a large enough effect; inconclusive means small, poorly fitted or top-dose-only effect, or another doubt; inactive means no such curve, though single readings can be large; an effect the other way counts as inactive or inconclusive. Unless noted, on the % scale 0 is the no-effect control and ±100 the full control effect; potency means the concentration at half of the fitted maximal effect.

SMILES | RECQ1 helicase | L3MBTL1 block | BLM helicase inh | APE1 inh-1 | WRN helicase inh | APE1 dye cs | Endo IV inh | APE1 inh-2 | APE1 FP inh
O=C1/C(=C/c2ccccn2)SC(=S)N1Cc1ccccc1 | -7% | 1% | 1% | u | -27% | x | x | x | x
COc1ccc2c(c1)c(=O)oc1cc3oc(C)c(C)c3cc12 | -12% | x | -16% | u | x | 38% | -2% | 5.6µM* | -4%
COCCNC(=O)c1onc(CSc2ccc(C)c(C)c2)c1C(=O)O | -8% | 5% | -2% | 0% | -6% | x | x | x | x
O=c1c2ccccc2nc(COc2ccccc2)n1/N=C/c1ccc(O)c(O)c1 | 28µM* | x | -26% | u | u | u | 51% | u | 7%
CC[C@H](C)[C@H](N)C(=O)N[C@@H](CCCNC(=N)N)C(=O)N[C@@H](CCC(N)=O)C(=O)NCC(=O)N1CCC[C@H]1C(=O)N[C@@H](CCCCN)C(=O)N[C@@H](CCC(=O)O)C(=O)N1CCC[C@H]1C(=O)N[C@@H](Cc1ccccc1)C(=O)N[C@@H](CCCNC(=N)N)C(=O)N[C@@H](CC(=O)O)C(=O)N[C@@H](Cc1ccc(O)cc1)C(=O)N[C@H](C(=O)N[C@@H](CC(=O)O)C(=O)N[C@@H](CCCNC(=N)N)C(=O)N[C@@H](Cc1ccccc1)C(=O)N[C@@H](Cc1ccc(O)cc1)C(=O)N[C@@H](CCCCN)C(=O)N[C@H](C(=O)N[C@@H](CC(C)C)C(=O)O)[C@@H](C)O)C(C)C | -7% | x | 0% | 2% | x | x | x | x | x
O=C(N/N=C/c1ccc(O)cc1O)c1ccncc1 | x | x | -3% | 4% | -6%[57.1 µM] | x | x | x | x
Clc1ccc(-c2nnc3sc(Cc4cccs4)nn23)c(Cl)c1 | -18% | -2% | -7% | 0% | -3% | x | x | x | x
O=c1c2cc(O)c(O)cc2oc2cc(O)c(C3OC(CO)C(O)C(O)C3O)c(O)c12 (stereo unspecified) | -26% | 3.2µM* | 4% | 2.4µM* | -17% | 38%[57.1 µM] | 70%[57.1 µM] | 7.1µM* | 6%[57.1 µM]
CC(=O)O[C@@H]1[C@@H](O)CN[C@@H]1Cc1ccccc1 | 6% | x | 4% | 9% | x | x | x | x | x
CCN(CC)S(=O)(=O)c1ccc(-c2nnc(SCC(=O)Nc3nc(C)cs3)o2)cc1 | -11% | 10% | -1% | 2% | -6% | x | x | x | x
CC(=O)Nc1ccc(NC(=O)C(C)OC(=O)/C(C#N)=C/c2ccc(N(C)C)cc2)cc1 (stereo unspecified) | x | -1% | x | -27% | u | x | x | x | x
O=C(COC(=O)CNC(=O)c1cccc([N+](=O)[O-])c1)Nc1cccc(S(=O)(=O)N2CCCCC2)c1 | -1% | -13% | 1% | -6% | -25% | x | x | x | x
COc1ccc(CC(=O)Nc2cccc(-c3ccc4nnc(C)n4n3)c2)cc1 | -14% | x | -2% | 3% | 0% | x | x | x | x
O=C(CSc1nc2ccccc2[nH]1)NC1CCCC1 | -26% | u | -15% | u | u | x | x | 40µM* | x
Cc1nc(N)sc1-c1csc(Nc2ncccn2)n1 | -5% | 2% | -20% | u | -25% | x | x | u | x
OC1(c2ccc(Cl)c(C(F)(F)F)c2)CCN(CCCC(c2ccc(F)cc2)c2ccc(F)cc2)CC1 | -28% | x | -3% | -6% | x | x | x | x | x
Cc1ccc2nc(NC(=O)CCCC(=O)O)sc2c1 | i | -2% | -4% | u | -15% | -5% | 4% | u | -27%
CCN(CC)c1ccc(/C=N/NC(=S)NCc2ccc(OC)cc2)cc1 | -12% | -18% | -5% | -5% | -26%[57.1 µM] | x | x | x | x
O=C(O)c1ccccc1-n1cccc1C(=O)O | -9% | u | -5% | u | -1%[11.6 µM] | -5% | 0% | 13µM* | u
N[C@H](C(=O)O)[C@H]1C[C@@H]1C(=O)O | -3% | x | x | -6% | x | x | -25%[57.1 µM] | 2.5µM* | x
COc1ccccc1C1(O)CCN(CCCn2c3ccccc3c3ccccc32)CC1 | 1% | x | 48% | 2% | x | x | x | x | x
Cc1ccccc1C(=O)N=c1ccn(-c2nc3ccccc3nc2NS(=O)(=O)c2ccccc2)cc1 | x | x | -6% | -13% | 3% | x | x | x | x
O=c1cc(-c2ccc(O)c(O)c2)oc2cc(O)c([C@@H]3O[C@H](CO)[C@@H](O)[C@H](O)[C@H]3O)c(O)c12 | i | u | 7% | -10% | -18% | x | x | x | x
COc1cccc(C(c2c(C)[nH]n(-c3ccccc3)c2=O)c2c(C)[nH]n(-c3ccccc3)c2=O)c1O | -10% | -6% | 0% | -2% | -10%[11.6 µM] | x | x | x | x
O=C(O)c1ccc(-n2cccc2/C=C2/NC(=O)N(c3cccc(Cl)c3)C2=O)cc1 | 22µM* | x | -15% | 2.8µM* | u | u | 15% | 13µM* | 11µM*
SMILES | RECQ1 helicase | L3MBTL1 block | BLM helicase inh | APE1 inh-1 | WRN helicase inh | APE1 dye cs | Endo IV inh | APE1 inh-2 | APE1 FP inh
Cc1cc(C(=O)O)ccc1-c1ccc(/C=C2\NC(=O)N(Cc3ccc(F)cc3)C2=O)o1 | -28% | x | 5% | 13µM* | u | u | 4% | 40µM* | -1%
COc1cc(N)c(Cl)cc1C(=O)OCCN1CCCCC1 | -5% | x | -2% | u | x | -3%[57.1 µM] | 26%[57.1 µM] | -4% | -2%[57.1 µM]
CCn1cc(CCC(=O)O)c(C)n1 | -12% | 29% | 4% | 1% | -6% | x | x | x | x
NC(=O)C1CCN(c2nc(-c3ccc4c(c3)OCO4)cs2)CC1 | x | x | x | -15% | x | x | x | x | x
O=C(CCCN1C(=O)/C(=C\c2ccccc2)SC1=S)Nc1ccc(O)cc1C(=O)O | x | x | -4% | -25% | -4% | x | x | x | x
CCOC(=O)c1c(-n2cnnn2)sc2c1CCCC2 | 1% | 1% | -2% | -8% | -1% | x | x | x | x
O=C(CSc1nnc(SCc2cccc3ccccc23)s1)N/N=C/c1c[nH]c2ccccc12 | -8% | -7% | -4% | -4% | -10% | x | x | x | x
Cc1ccccc1-c1ccc2ncnc(NCc3cccs3)c2c1 | u | x | -25% | 7.1µM* | x | u | -96%[57.1 µM] | 14µM* | 46%[57.1 µM]
CC(C)(C)C(=O)[C@@H]1[C@@H]2C(=O)N(Cc3ccccc3)C(=O)[C@@H]2[C@H]2c3ccccc3C=CN12 | -24% | x | -12% | u | x | x | x | -14% | x
